Where “and” joins values, the source holds several entries; their conditions need not be identical. Equal values may be shown once. Among all 350,000 compounds or so, about 990 (0.28%) were called active. Another 2% or so got no clear call; they are omitted. The call rests on the fitted dose curve; in most records, active means well fitted inhibition curve with a large enough effect; inconclusive means small, poorly fitted or top-dose-only effect; inactive means no such curve, though single readings can be large or run the other way. The entries come from a sample that favours actives as a whole. Entries that show only a call come without a potency. The source holds several records for some structures; these can differ, active in one and inactive in another.

The source of these data is PubChem BioAssay AID485290 (National Center for Advancing Translational Sciences (NCATS), 2010).
Potency means the concentration at half of the fitted maximal effect.

Tyrosyl-DNA phosphodiesterase 1 (Homo sapiens), sequence (Q9NUW8 whole entry, looked up): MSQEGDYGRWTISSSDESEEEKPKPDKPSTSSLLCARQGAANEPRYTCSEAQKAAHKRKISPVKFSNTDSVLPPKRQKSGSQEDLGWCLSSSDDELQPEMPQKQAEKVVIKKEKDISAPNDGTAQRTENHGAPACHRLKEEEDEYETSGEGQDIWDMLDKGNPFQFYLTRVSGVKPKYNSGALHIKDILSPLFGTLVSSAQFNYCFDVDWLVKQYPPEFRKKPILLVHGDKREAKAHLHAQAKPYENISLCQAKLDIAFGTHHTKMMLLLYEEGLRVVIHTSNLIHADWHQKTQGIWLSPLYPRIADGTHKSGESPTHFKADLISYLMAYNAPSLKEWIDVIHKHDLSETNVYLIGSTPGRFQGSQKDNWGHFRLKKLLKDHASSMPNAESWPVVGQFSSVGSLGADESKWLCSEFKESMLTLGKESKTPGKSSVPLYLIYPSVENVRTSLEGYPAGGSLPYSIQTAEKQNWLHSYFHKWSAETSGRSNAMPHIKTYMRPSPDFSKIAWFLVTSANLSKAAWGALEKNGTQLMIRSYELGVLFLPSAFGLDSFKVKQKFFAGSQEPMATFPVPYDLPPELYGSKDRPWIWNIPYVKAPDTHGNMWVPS

The experiment addresses Tyrosyl-DNA phosphodiesterase 1 (Homo sapiens) (UniProt Q9NUW8). The experiment can be described thus: qHTS Assay for Inhibitors of Tyrosyl-DNA Phosphodiesterase (TDP1). Further: nearly all actives have a fitted effect of over 40% in size. To be noted: recombinant TDP1, AlphaScreen DNA substrate cleavage; series mostly up to 130 µM. In short, it runs like this:
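Recombinant E. coli-expressed Tdp1 (1 nM) preincubated with compound 15 min at RT, then 5'-biotin/3'-phosphotyrosine-FITC DNA substrate (15 nM) added for 5 min. AlphaScreen beads (10 ug/ml) added, 10 min RT; tyrosine-FITC cleavage read as signal loss.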
(In general: qHTS replaces the single test concentration by a dilution series.)
`Cc1ccc(Nc2nc(N)nc(CN3CCN(Cc4ccccc4)CC3)n2)cc1Cl`: the Potency entry was “inactive”. For `O=C(CNC(=O)c1ccc(Cl)c(C(F)(F)F)c1)OC(C(=O)Nc1cc(C(F)(F)F)ccc1Cl)c1ccccc1` (configuration not stated), the Potency result is “inactive”. Same read-out and setting: the result for `O=C(Nc1cccc2cccnc12)C(F)(F)F` reads “inactive”; that for `Cc1ccc(NC(=O)CSc2nc(CSc3ccc(C)cc3)cc(=O)[nH]2)cc1`, “inactive”. `Cc1nn2c(=O)cc(COC(=O)c3cccc(NC(=O)COc4ccccc4Cl)c3)nc2s1`: the Potency entry was “inactive”. The same measure, in the same setting: in the case of `O=c1nc(N/N=C/c2ccco2)cn[nH]1` it was 31.6 µM (active); in that of `CCc1cccc(C)c1N(C(=O)Cn1c(CO)nc2ccccc21)C(C)COC` (configuration not stated), “inactive”. As for `COc1ccc(CCn2c3c(c(=O)[nH]c2=S)CN(C(C)C)CN3)cc1OC`, the Potency result was “inactive”.

As for `Cc1cc2c(s1)c1cnn(Cc3c(F)cccc3Cl)c(=O)c1n2C`, the Potency entry was “inactive”. As to `COc1ccc(CCNc2ncnc3c2cnn3-c2ccc(C)cc2)cc1`, the Potency result is “inactive”. Still for that read-out and setting: the result for `O=c1[nH]c(=S)[nH]c2[nH]c(=S)[nH]c12` reads 8.91 µM (active); that for `O=C1N/C(=C/c2cccn2-c2ccccc2)C(=O)N1c1cccc(Cl)c1`, “inactive”. Still for that read-out and setting: the result for `COc1ccc(NC(=O)CCN2C(=O)/C(=C/c3ccc4c(c3)OCO4)SC2=S)cc1` reads “inactive”; that for `N#Cc1c(N2CCCCC2)nc(N)c2c(N)nc(SCC(=O)O)cc12`, 50.1 µM (active); that for `C=C1c2cccc(OC)c2O[C@H](C(=O)OCC)[C@@H]1CCCCCC`, 35.5 µM (active).

Take `COc1ccc(C2Nc3ccccc3C(=O)N2Cc2ccc(Cl)cc2)cc1COc1ccc(NC(C)=O)cc1` (configuration not stated): the Potency entry is “inactive”. Same read-out and setting: the result for `CCCS(=O)(=O)Nc1cccc(-c2cn3ccsc3n2)c1` reads “inactive”; that for `CC(=O)NCc1ccc(-c2csc(NC(=O)CCCc3nc4ccccc4c(=O)[nH]3)n2)cc1`, “inactive”. Consider `O=C(NCc1ccccn1)c1ccc2nc(-c3ccco3)c(-c3ccco3)nc2c1`, for which the Potency is 8.91 µM (active). In the case of `CN(C)S(=O)(=O)c1cccc(-c2nn(-c3ccccc3)cc2/C=C2\SC(=S)N(CC(=O)O)C2=O)c1`, the Potency entry is “inactive”. Same read-out and setting: the result for `O=C(CCC1CCCN(C(=O)Cc2ccc(F)cc2)C1)N1CCN(c2ccccn2)CC1` (configuration not stated) reads “inactive”. On the same count and under the same terms, in the case of `Oc1ccc(Cl)cc1C1C=C(c2ccc3c(c2)OCO3)NC(c2c(F)cccc2Cl)N1` (configuration not stated) it was “inactive”; in that of `Cc1ccc(OCc2cc(C(=O)N(C)CCc3ccccc3)no2)cc1C`, 50.1 µM (active); in that of `O=C(COc1ccccc1Cl)Nc1ccc2nc(SCC(=O)N3CCCC3)sc2c1`, “inactive”. `O=C(NCc1ccc2c(c1)CCN2C(=O)c1ccccc1)Nc1cc(F)ccc1F`: the Potency entry is “inactive”. Regarding `CCOC(=O)c1ccc(NC(=O)c2c(NCc3cccs3)sc3c2CCCC3)cc1`, the Potency result was “inactive”. On to `O=C1CC(c2ccccc2)CC2=C1C(c1ccco1)n1nc(C(F)(F)F)nc1N2` (configuration not stated), for which the Potency result is “inactive”.

As to `Cc1cccc(N2CCN(S(=O)(=O)c3ccc(-c4cc(C)no4)s3)CC2C)c1` (configuration not stated), the Potency entry is “inactive”. Same read-out and setting: the result for `CC(C)c1ccc(NC(=O)C2CCN(c3nc(-c4ccc(C(C)C)cc4)no3)CC2)cc1` reads “inactive”; that for `O=C(COC(=O)C12CC3CC(CC(C3)C1)C2)NCc1ccco1`, “inactive”; that for `COc1cccc(C2c3c(ncn(-c4cccc(Br)c4)c3=N)Oc3ccc4ccccc4c32)c1` (configuration not stated), “inactive”. As to `Cn1cccc1/C=C1\SC(=O)N(CC(=O)Nc2ccc(F)cc2)C1=O`, the Potency entry was “inactive”. The same measure, in the same setting: in the case of `CCOC(=O)c1ccc(NC(=O)c2c(NCc3cccc(OC)c3)sc3c2CCC3)cc1` it was “inactive”.

With `CC1CC(C)CN(c2oc(-c3ccc(OCc4ccc(Cl)cc4)cc3)nc2C#N)C1` (configuration not stated), the Potency result is “inactive”. `CN1C(=O)/C(=C/c2ccco2)SC1=Nc1cccc(C(=O)O)c1`: the Potency is 25.1 µM (active). The same measure, in the same setting: in the case of `O=C1CCc2cc(S(=O)(=O)Nc3cccc(Oc4ccccc4)c3)ccc2N1` it was “inactive”. The same measure, in the same setting: the result for `O=C(NCc1nnc(C(=O)Nc2ccc(C(F)(F)F)cc2Cl)o1)c1ccccc1` reads “inactive”. The same measure, in the same setting: in the case of `Cc1cccc(N2CCN(C(=O)c3cccc(S(=O)(=O)N4CCc5ccccc5C4)c3)CC2C)c1` (configuration not stated) it was “inactive”. On to `CCc1ccc(CNC(=O)CCc2nc(-c3cccs3)no2)cc1`, for which the Potency result was “inactive”. For `CCCCNC(=O)Cn1c(SCc2cccc(Cl)c2)nc2ccncc21`, the Potency result is “inactive”. On the same count and under the same terms, in the case of `Cc1ccc(Cl)cc1NC(=O)C(C)n1nnc2sc(-c3ccccc3)cc2c1=O` (configuration not stated) it was “inactive”.

Consider `COc1ccc(/C=C2\SC(=S)N(CCC(=O)Nc3ccccn3)C2=O)cc1OC`, for which the activity change, negative = inhibition was 5.5% [at 0.0935 µM] (inactive). With `COc1ccc(C(=O)N(Cc2ccccc2)Cc2ccc(OC)c(COc3ccc(NC(C)=O)cc3)c2)c(O)c1`, the Potency entry is “inactive”.

Regarding `CC(C)COC(=O)c1ccc(NC(=O)C2C3C=CC(C3)C2C(=O)O)cc1` (configuration not stated), the Potency entry was “inactive”. Consider `O=C1c2ccccc2C(=O)N1c1ccc(S(=O)(=O)N2CCOCC2)c2ccccc12`, for which the Potency entry is “inactive”. For `Cc1cc(C(=O)OCC(=O)N2c3ccccc3NC(=O)C2(C)C)c(C)n1-c1ccccc1`, the Potency entry was “inactive”. Take `O=C(CCC1CCCN(C(=O)c2ccc(F)c(F)c2)C1)N1CCN(c2ccccn2)CC1` (configuration not stated): the Potency result was “inactive”. On the same count and under the same terms, in the case of `CC(=O)c1ccc(S(=O)(=O)N(C)CCCC(=O)N(C)Cc2ccccc2F)cc1` it was 79.4 µM (active); in that of `CCN1CCN(C(c2ccc(C)cc2)c2c(O)cc(C)n(Cc3ccco3)c2=O)CC1` (configuration not stated), “inactive”; in that of `O=C1CCCC2=C1[C@@]1(CCC(c3ccccc3)C1)N=C(Nc1nc3ccccc3o1)N2` (some centres not stated), “inactive”. Same read-out and setting: in the case of `Cc1cccc(N2CCN(S(=O)(=O)c3ccc4[nH]c(=O)c(=O)[nH]c4c3)CC2C)c1` (configuration not stated) it was 35.5 µM (active); in that of `CO/N=C(\C(=O)N[C@@H]1C(=O)N2C(C(=O)O)=C(COC(C)=O)CS[C@H]12)c1csc(N)n1` (stereo in doubt), “inactive and 10 µM (active) and 20 µM (active)”. The same measure, in the same setting: in the case of `Cc1ccc(C(=O)NC2CCN(C#N)CC2)cc1` it was “inactive”. For `Cc1ccc(C(=O)COC(=O)C(Cc2c[nH]c3ccccc23)NC(=O)c2ccc(Br)cc2)cc1` (configuration not stated), the Potency entry is “inactive”. Same read-out and setting: in the case of `COc1ccc(N2C(=O)CSC23C(=O)N(Cc2cccc(F)c2)c2ccccc23)cc1Cl` (configuration not stated) it was “inactive”; in that of `COC(=O)c1cc(NC(=O)C2C3C=CC(C3)C2C(=O)O)cc(C(=O)OC)c1` (configuration not stated), “inactive”. On the same count and under the same terms, the result for `CC(Nc1ncnc2ccc(-c3ccc4c(c3)OCO4)cc12)c1ccco1` (configuration not stated) reads “inactive”.
